{"source": "PubChem BioAssay AID2401", "about": "(Southern Research Specialized Biocontainment Screening …, 2010)", "note": "Hit rate of the full screen: of about 2,200 compounds, about 530 (24%) were called active.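 Rule for the calls: active = inhibition above a set limit at one or more concentrations of the dose series; inactive = inhibition under that limit at every dose.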 A selection follows. Results with a measured potency or affinity are listed apart."}
{"assay": "nmpC-GFP reporter counter-screen in S. Typhimurium, dose response, counter-screen for PhoP regulon inhibitor project, Salmonella Typhimurium, GFP fluorescence (AID 2401);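 note: S. typhimurium with Mg-insensitive nmpC-GFP reporter grown at 10 µM Mg2+; drop in reporter fluorescence reflects general culture growth inhibition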", "details": "4 h; series mostly up to 150 µM; inhibition: at the top concentration"}
{"molecule": "CC(=O)Nc1ccc(OC(=O)c2cccnc2)cc1", "inhibition": "-41% (inactive)"}
{"molecule": "N/C(=N\\OC(=O)Cc1ccc(Cl)cc1)c1cccnc1", "inhibition": "7.23% (inactive)"}
{"molecule": "C/C(=C\\C(=O)c1cccnc1)Nc1ccc(O)cc1", "inhibition": "-1.89% (inactive)"}
{"molecule": "O=C1NN(c2ccccc2)C(=O)/C1=C\\c1coc2ccc(O)cc2c1=O", "inhibition": "23.4% (inactive)"}
{"molecule": "N/C(=N\\OC(=O)COc1ccc(Cl)cc1)c1cccnc1", "inhibition": "-0.64% (inactive)"}
{"molecule": "Cc1ccc2occ(/C=N/O)c(=O)c2c1", "inhibition": "5.82% (inactive)"}
{"molecule": "CCCCn1c(SCC(=O)Nc2nnc(CC)s2)nc2c1c(=O)n(C)c(=O)n2C", "inhibition": "-12.7% (inactive)"}
{"molecule": "Cc1ccc(OCC(=O)N2CCN(S(=O)(=O)c3ccccc3)CC2)c([N+](=O)[O-])n1", "inhibition": "-13% (inactive)"}
{"molecule": "O=C(CSc1nnc(-c2ccc(Br)cc2)o1)Nc1cccc2ccccc12", "inhibition": "-29.8% (inactive)"}
{"molecule": "COc1ccc(CCN2CC3=C(C2=O)C(c2ccccc2)NC(=O)N3C)cc1OC", "note": "(configuration not stated)", "inhibition": "-28.3% (inactive)"}
{"molecule": "COc1ccc(C2=Nc3nc(-c4ccccc4)cn3C(c3ccc(OC)cc3)C2)cc1", "note": "(configuration not stated)", "inhibition": "12.4% (inactive)"}
{"molecule": "CC(C)CC(=O)N/C(N)=N/c1nc2ccccc2s1", "inhibition": "-11.2% (inactive)"}
{"molecule": "O=C1NC(=Nc2ccccc2)/C(=C/c2ccco2)S1", "inhibition": "-0.32% (inactive)"}
{"molecule": "O=C(CNC(=O)OCc1ccccc1)NCC(=O)N1CCCC1C(=O)OCc1ccccc1", "note": "(configuration not stated)", "inhibition": "-16.3% (inactive)"}
{"molecule": "CC(NC(=O)CSc1nc2c(cc1C#N)CN(C)CC2)c1ccccc1", "note": "(configuration not stated)", "inhibition": "-20.3% (inactive)"}
{"molecule": "CCCn1c(N)c(C(=O)COC(=O)c2c(C)noc2C)c(=O)n(C)c1=O", "inhibition": "4.48% (inactive)"}
{"molecule": "CC(CO)(CO)NCc1ccc(-c2ccccc2)cc1", "inhibition": "-18.6% (inactive)"}
{"molecule": "COc1ccc2c(c1)C1C=CCC1C(c1cc3c(cc1Br)OCO3)N2", "note": "(configuration not stated)", "inhibition": "27.1% (inactive)"}
{"molecule": "O=C1CCCc2c1cc(C(=O)NCc1ccco1)c(=O)n2-c1ccc(Cl)cc1", "inhibition": "-27.7% (inactive)"}
{"molecule": "CCOc1ccccc1Nc1nc2ccccc2n2cnnc12", "inhibition": "-21.1% (inactive)"}
{"molecule": "O=C(CCN1CCCCC1)NCC1OCCc2ccccc21", "note": "(configuration not stated)", "inhibition": "-14% (inactive)"}
{"molecule": "O=C(CCN1CCc2ccccc2C(c2ccccc2)C1)c1ccc2c(c1)OCCO2", "note": "(configuration not stated)", "inhibition": "34.7% (inactive)"}
{"molecule": "c1ccc(Cn2nnc3c(NCc4ccc5c(c4)OCO5)nc(C4CC4)nc32)cc1", "inhibition": "20.9% (inactive)"}
{"molecule": "FC(F)Oc1ccc(NC(=S)NCc2nc3ccccc3[nH]2)cc1", "inhibition": "4.23% (inactive)"}
{"molecule": "O=C1C2CCCN2c2ccc(S(=O)(=O)N3CCOCC3)cc2N1Cc1ccccc1F", "note": "(configuration not stated)", "inhibition": "-5.87% (inactive)"}
{"molecule": "CCOc1cc(S(=O)(=O)N2CCN(CC)CC2)ccc1Cl", "inhibition": "-14.5% (inactive)"}
{"molecule": "c1ccc(-n2cnc3cc(NCc4ccncc4)ccc32)cc1", "inhibition": "-21% (inactive)"}
{"molecule": "CCCCn1c(/N=C/c2ccccc2NS(=O)(=O)c2ccc(C)cc2)nc2ccccc21", "inhibition": "21.9% (inactive)"}
{"molecule": "CCN(CC)C(=O)CP(=O)(c1ccccc1)c1ccccc1", "inhibition": "-19.4% (inactive)"}
{"molecule": "O=c1[nH]c(CSc2nnc(NCCCN3CCOCC3)s2)nc2cc(Cl)ccc12", "inhibition": "-2.07% (inactive)"}
{"molecule": "O=C(CSCc1cccc(CSCC(=O)Nc2ccc3ccccc3c2)n1)Nc1ccc2ccccc2c1", "inhibition": "-7.19% (inactive)"}
{"molecule": "CCN(CC)S(=O)(=O)c1ccc2c(c1)nc(SCC(=O)N1CCOCC1)n2-c1ccccc1OC", "inhibition": "-29.7% (inactive)"}
{"molecule": "CCCc1cc(-c2nc(N)ncc2-c2ccc3c(c2)OCCCO3)c(O)cc1OC", "inhibition": "-6.75% (inactive)"}
{"molecule": "c1ccc(CNc2nc(N3CCN(Cc4ccccc4)CC3)nc3ccccc23)cc1", "inhibition": "15.1% (inactive)"}
{"molecule": "O=S(=O)(c1ccc(S(=O)(=O)N2CCN(C/C=C/c3ccccc3)CC2)cc1)N1CCCC1", "inhibition": "-7.27% (inactive)"}
{"molecule": "CCN1CCN(c2oc(COc3ccc(Cl)cc3)nc2C#N)CC1", "inhibition": "-11.3% (inactive)"}
{"molecule": "COc1ccc(NC(=O)C(Sc2nnc(-c3ccncc3)n2-c2ccccc2C)c2ccccc2)cc1Cl", "note": "(configuration not stated)", "inhibition": "39.3% (inactive)"}
{"molecule": "Cc1ccc(S(=O)(=O)NC2c3cccc4cccc(c34)C2Sc2n[nH]c(N)n2)cc1", "note": "(configuration not stated)", "inhibition": "-1.11% (inactive)"}
{"molecule": "Cc1ccc(S(=O)(=O)N2C(=O)CCC2C(=O)N2CCN(C)CC2)cc1", "note": "(configuration not stated)", "inhibition": "-6.94% (inactive)"}
{"molecule": "Cc1cccc(C=Nc2ccc3c(c2)oc2ccccc23)c1O", "inhibition": "2.82% (inactive)"}
{"molecule": "COc1ccc2cc(C)c3nnc(SCC(=O)Nc4nc(-c5ccccc5)cs4)n3c2c1", "inhibition": "-14.2% (inactive)"}
{"molecule": "c1ccc2cc(CSCc3nc4ccccc4[nH]3)ccc2c1", "inhibition": "21.6% (inactive)"}
{"molecule": "CN(C(=O)c1ccc2c(c1)OCO2)C1(C(=O)NC2CCCCC2)CCCCC1", "inhibition": "-27.6% (inactive)"}
{"molecule": "CC(=O)Nc1ccc(C(=O)Nc2nc(-c3cc(C)n(Cc4ccccc4)c3C)cs2)cc1", "inhibition": "17.5% (inactive)"}
{"molecule": "O=C(CSc1nc2ccccc2o1)Nc1ccc(N2CCOCC2)c(Cl)c1", "inhibition": "10.2% (inactive)"}
{"molecule": "N#Cc1nc(-c2ccco2)oc1NCCCN1CCOCC1", "inhibition": "-4.28% (inactive)"}
{"molecule": "N#C/C(=C\\c1c(Cl)cccc1Cl)c1nc2ccccc2[nH]1", "inhibition": "-16.6% (inactive)"}
{"molecule": "S=C(NN=C1C2CC3CC(C2)CC1C3)Nc1ccccc1", "inhibition": "-8.54% (inactive)"}
{"molecule": "C=CCNc1ncnc2c1[nH]c1ccc(C)cc12", "inhibition": "37% (inactive)"}
{"molecule": "Cc1ccc2[nH]c3c(NCc4ccccc4)ncnc3c2c1", "inhibition": "-8.46% (inactive)"}
{"molecule": "COc1cccc(-c2nnc(SCC(=O)Nc3ccc(OC)c(OC)c3)n2N)c1", "inhibition": "8.89% (inactive)"}
{"molecule": "Cc1ccc(C=Nc2ccccc2C(N)=O)s1", "inhibition": "19.4% (inactive)"}
{"molecule": "CC1(C)CC(=O)C=C(Nc2ccc(Br)cn2)C1", "inhibition": "-21.7% (inactive)"}
{"molecule": "S=C(NCc1cccnc1)Nc1cccc(Cl)c1", "inhibition": "8.84% (inactive)"}
{"molecule": "Cc1ccc(NC(=S)NCc2cccnc2)cc1", "inhibition": "-17.2% (inactive)"}
{"molecule": "OC(COCc1cccs1)CN1CCN(c2ccccn2)CC1", "note": "(configuration not stated)", "inhibition": "-21.3% (inactive)"}
{"molecule": "Cc1oc(CC(C)C)c(CN)c1C(=O)O", "inhibition": "-14.3% (inactive)"}
{"molecule": "Cc1nc(N)sc1Cc1ccc2c(c1)OCO2", "inhibition": "24.2% (inactive)"}
{"molecule": "CC(=O)Nc1cccc(OCC(=O)Nc2ccc(F)cc2)c1", "inhibition": "-31.6% (inactive)"}
{"molecule": "CC(=O)Nc1cccc(OC(=O)c2ccoc2C)c1", "inhibition": "-30.2% (inactive)"}
{"molecule": "CCN(CC)c1nc2n(c(=O)n1)CCO2", "inhibition": "-33.8% (inactive)"}
{"molecule": "Cc1ccccc1Nc1nc(-c2sc(NC(=O)c3cccc(Cl)c3)nc2C)cs1", "inhibition": "17% (inactive)"}
{"molecule": "Cc1cc(O)ccc1Nc1nc2ccccc2nc1Nc1ccc(O)cc1C", "inhibition": "33.7% (inactive)"}
{"molecule": "Cc1ccc(O)c(-c2cc(-c3cccc(F)c3)n[nH]2)c1", "inhibition": "27.2% (inactive)"}
{"molecule": "C=CCNC(=O)C(=O)NN=C1CCN(C)CC1", "inhibition": "-26.4% (inactive)"}
{"molecule": "N#CCOC(=O)c1sccc1-n1cccc1", "inhibition": "-11.9% (inactive)"}
{"molecule": "O=C(Cc1ccccc1)Nc1cccc(N2C(=O)C=CC2=O)c1", "inhibition": "30.8% (inactive)"}
{"molecule": "Cc1ccc(C2NNC(=O)C2NC(=O)c2ccccc2)cc1", "note": "(configuration not stated)", "inhibition": "-23.9% (inactive)"}
{"molecule": "Cc1ccc(-c2nnn(CC(=O)Nc3ccccc3-c3ccccc3)n2)c(-n2cnnn2)c1", "inhibition": "1.9% (inactive)"}
{"molecule": "Cc1cc(Nc2ccc(Cl)cc2)nc(N)n1", "inhibition": "32.1% (inactive)"}
{"molecule": "CC(C)(C)c1nn(-c2ccccc2)c2[nH]c(=O)c(CNCc3ccco3)cc12", "inhibition": "-17.9% (inactive)"}
{"molecule": "CC1(C)SC(=S)N(NC(=O)Nc2ccccc2)C1N(O)C(=O)Nc1ccccc1", "note": "(configuration not stated)", "inhibition": "-13.4% (inactive)"}
